Some test systems named below: SK-MEL-2 melanoma; EKVX NSCLC; SN12C renal; UO-31 renal; TK-10 renal; A498 renal; CCRF-CEM leukemia; MOLT-4 leukemia; SR leukemia; RPMI-8226 leukemia; OVCAR-8 ovarian; OVCAR-5 ovarian; OVCAR-4 ovarian; SK-OV-3 ovarian; IGROV1 ovarian; OVCAR-3 ovarian; HS 578T breast; NCI/ADR-RES ovarian.
Holding throughout (test): NCI-60 one-dose screen, 48 h (100 = growth as untreated, 0 = no growth, -100 = all killed)
Holding throughout (settings): 10 µM unless noted

Each structure is given as a SMILES string. This is part of a sample that, as a whole, favours compounds with a hit. Of some 83,000 tested, about 20% had one in any assay.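 Results are percent growth after 48 hours of single-concentration exposure. 100 means growth as in untreated cells, lower positive values show inhibition; negative values down to -100 show cell death.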 Values without a mark were called inactive. Activity calls are given as the source filed them. How the source made its calls: active means growth percent below 10; inactive means the rest.

On to `COc1ccc(-c2nnc(SCC(=O)Nc3ccc(C(=O)/C=C/c4ccc(OC)c(OC)c4)cc3)o2)cc1`, for which the growth with SK-MEL-2 melanoma is 94.1%; with EKVX NSCLC, 90%; with SN12C renal, 92.3%; with UO-31 renal, 73.8%; with TK-10 renal it was 95.9%; in the assay on A498 renal it was 103%. In addition, the growth was 77.7% with CCRF-CEM leukemia; 68.1% in the assay with MOLT-4 leukemia; 60.1% with SR leukemia; 60.1% with RPMI-8226 leukemia; 88.1% in the assay with OVCAR-8 ovarian; 124% in the assay with OVCAR-5 ovarian. Moreover, the growth was 86.9% in the assay on OVCAR-4 ovarian; 84.6% in the assay with SK-OV-3 ovarian; 85.9% in the assay on IGROV1 ovarian; 100% in the assay on OVCAR-3 ovarian; 93.4% in the assay on HS 578T breast; 90.1% in the assay with NCI/ADR-RES ovarian.

Regarding `C#C[C@@]1(O)[C@@H](CO)O[C@@H](n2cc(C(F)(F)F)c3c(N)ncnc32)[C@@H]1O`, the growth in the assay on SK-MEL-2 melanoma was -52.9% (active); with EKVX NSCLC, 5.12% (active); in the assay on SN12C renal, 9.05% (active); with UO-31 renal, -35.4% (active); with TK-10 renal, 12.5%; in the assay with A498 renal, -84.3% (active). Further, the growth was 5.1% (active) in the assay with CCRF-CEM leukemia; -8.68% (active) in the assay on MOLT-4 leukemia; -6.19% (active) in the assay with SR leukemia; -33.6% (active) with RPMI-8226 leukemia; 2.43% (active) in the assay with OVCAR-8 ovarian; 14.1% in the assay on OVCAR-5 ovarian. The growth in the assay on OVCAR-4 ovarian was 15.8%; with SK-OV-3 ovarian it was -7.5% (active); in the assay with IGROV1 ovarian it was 2.75% (active); in the assay with OVCAR-3 ovarian, -2.07% (active); with HS 578T breast, -15.6% (active); with NCI/ADR-RES ovarian, 6.08% (active).

Take `Nc1ncnc2c1c(C(F)(F)F)cn2[C@@H]1O[C@H](CO)[C@@H](O)[C@H]1O`: the growth in the assay with SK-MEL-2 melanoma is -42.6% (active); in the assay on EKVX NSCLC, 3.57% (active); with SN12C renal, 15.7%; in the assay on UO-31 renal it was 2.15% (active); with TK-10 renal, 4.15% (active); in the assay on A498 renal, -43.2% (active). In addition, the growth is 5.79% (active) in the assay with CCRF-CEM leukemia; 0.0629% (active) in the assay on MOLT-4 leukemia; 1.01% (active) in the assay on SR leukemia; -20.3% (active) in the assay on RPMI-8226 leukemia; 18.1% with OVCAR-8 ovarian; 15.6% with OVCAR-5 ovarian. The growth in the assay on OVCAR-4 ovarian was 24.6%; in the assay on SK-OV-3 ovarian, 28.2%; in the assay on IGROV1 ovarian it was 12.9%; in the assay with OVCAR-3 ovarian it was 5.78% (active); in the assay on HS 578T breast, -0.85% (active); in the assay with NCI/ADR-RES ovarian, 7.35% (active).

For the compound `CCn1cc(C(=O)O)c(=O)c2cc(F)c(N3CCN(CC(=O)Nc4ccc(C(C)=O)cc4)CC3)cc21`, the growth was 92.8% with SK-MEL-2 melanoma; 103% in the assay on EKVX NSCLC; 98.9% in the assay with SN12C renal; 93.6% in the assay with UO-31 renal; 89.3% in the assay on TK-10 renal; 95.5% in the assay with A498 renal. Also, the growth is 98.7% in the assay with CCRF-CEM leukemia; 97.6% in the assay with MOLT-4 leukemia; 91.9% in the assay with SR leukemia; 106% in the assay with RPMI-8226 leukemia; 100% with OVCAR-8 ovarian; 107% with OVCAR-5 ovarian. For the same compound, the growth was 113% in the assay on OVCAR-4 ovarian; 99.9% in the assay with SK-OV-3 ovarian; 102% in the assay with IGROV1 ovarian; 111% with OVCAR-3 ovarian; 101% with HS 578T breast; 97.1% with NCI/ADR-RES ovarian.

On to `Nn1c(CN2CCN(c3cc4c(cc3F)c(=O)c(C(=O)O)cn4C3CC3)CC2)n[nH]c1=S`, for which the growth in the assay on SK-MEL-2 melanoma is 95.9%; with EKVX NSCLC it was 102%; with SN12C renal it was 95.7%; in the assay on UO-31 renal it was 91.7%; in the assay with TK-10 renal, 93.8%; in the assay with A498 renal it was 97.7%. Besides, the growth with CCRF-CEM leukemia was 98.8%; in the assay on MOLT-4 leukemia, 103%; in the assay with SR leukemia, 99.1%; in the assay with RPMI-8226 leukemia, 102%; with OVCAR-8 ovarian it was 106%; with OVCAR-5 ovarian it was 108%. Also, the growth in the assay with OVCAR-4 ovarian is 102%; with SK-OV-3 ovarian it was 107%; in the assay with IGROV1 ovarian, 97.3%; with OVCAR-3 ovarian, 103%; in the assay on HS 578T breast, 108%; in the assay with NCI/ADR-RES ovarian, 106%.

On to `COc1ccccc1C(OC(C)=O)OC(C)=O`, for which the growth is 90.7% with SK-MEL-2 melanoma; 99% in the assay with EKVX NSCLC; 111% in the assay with SN12C renal; 89.9% in the assay on UO-31 renal; 91.1% in the assay with TK-10 renal; 113% in the assay on A498 renal. In addition, the growth in the assay on CCRF-CEM leukemia is 113%; in the assay with MOLT-4 leukemia, 103%; in the assay on SR leukemia, 88.7%; in the assay with RPMI-8226 leukemia, 101%; in the assay with OVCAR-8 ovarian it was 112%; in the assay with OVCAR-5 ovarian, 112%. The growth in the assay with OVCAR-4 ovarian was 111%; with SK-OV-3 ovarian it was 104%; in the assay with IGROV1 ovarian, 112%; in the assay with OVCAR-3 ovarian, 106%; in the assay with HS 578T breast it was 106%; in the assay with NCI/ADR-RES ovarian, 100%.

Regarding `COc1ccc(-n2c(-c3ccc(NC(=O)CCCl)cc3)nnc2-c2cc(OC)c(OC)c(OC)c2)cc1`, the growth in the assay on SK-MEL-2 melanoma is 48.3%; with EKVX NSCLC, 51.2%; in the assay on SN12C renal, 72.3%; with UO-31 renal, 43.8%; in the assay on TK-10 renal, 70.2%; in the assay with A498 renal, 65.4%. The growth with CCRF-CEM leukemia was 16.8%; in the assay on MOLT-4 leukemia it was 6.29% (active); in the assay with SR leukemia, 6.09% (active); with RPMI-8226 leukemia it was 31%; in the assay on OVCAR-8 ovarian it was 49.2%; in the assay on OVCAR-5 ovarian, 79.7%. The growth with OVCAR-4 ovarian was 54.1%; in the assay on SK-OV-3 ovarian, 45.2%; in the assay on IGROV1 ovarian it was 42.4%; in the assay with HS 578T breast, 56%; in the assay on NCI/ADR-RES ovarian it was 55.9%.

Take `COc1cc(NC(=O)C#Cc2ccccc2)c(OC)cc1Cl`: the growth is 60.4% in the assay with SK-MEL-2 melanoma; 62.7% in the assay on EKVX NSCLC; 26.4% with SN12C renal; 40.4% in the assay with UO-31 renal; 111% with TK-10 renal; 100% in the assay on A498 renal. Further, the growth in the assay on CCRF-CEM leukemia is 11.1%; in the assay with MOLT-4 leukemia, 22.4%; in the assay with SR leukemia, 12.4%; with RPMI-8226 leukemia it was 10.8%; with OVCAR-8 ovarian it was 38.6%; in the assay with OVCAR-5 ovarian it was 79.4%. Also, the growth in the assay on OVCAR-4 ovarian is 93.8%; in the assay on SK-OV-3 ovarian it was 97.8%; in the assay with IGROV1 ovarian, 4.48% (active); with OVCAR-3 ovarian it was 82.8%; in the assay with HS 578T breast, 79.8%; with NCI/ADR-RES ovarian, 56.5%.

The values are drawn from PubChem BioAssay (NCI).
